Compound activity: PubChem, National Center for Advancing Translational Sciences (NCATS)
Shown are actives, neighbours in structure and some others; about 9% of the full set was active somewhere.
BAZ2B inh – BAZ2B (human) inhibition; Q9UIF8; AlphaScreen BAZ2B-H3K14Ac peptide displacement; Potency, µM (titrated, usually from 114 µM), inactives show top-dose activity change, negative = inhibition, actives largely listed as inhibitors; hit rate 4.4% among 360,000; AID 504333; further: on the % scale 0 is the no-effect control and ±100 the full control effect; nearly all actives have a fitted effect of over 60% in size
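Protein-peptide AlphaScreen: BAZ2B 50 nM, b-H3K14Ac 50 nM, 1x PBS pH 7.4 + 0.01% Tween-20. Preincubation 30 min RT; cpd 30 min RT (top 110 uM); beads 20 min RT, light-protected.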
G9a inh – inhibitors of human histone lysine methyltransferase G9a; hit rate 8.8% among 350,000; Potency, µM (titrated, usually from 102 µM), for the others: at the top dose activity, negative = inhibition, usual class: inhibitors; Q96KQ7; AID 504332; G9a H3K9 monomethylation, AlphaScreen, 2 h; further: on the % scale 0 is the no-effect control and ±100 the full control effect; nearly all actives have a fitted effect of over 75% in size
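AlphaScreen detection with an anti-monomethyl H3K9 antibody quantified product after a 2 h room-temperature reaction containing 500 nM biotinylated H3K9 peptide, 20 µM SAM and 20 nM enzyme, which had been preincubated 15 min with compound.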
PLK1 PBD block – inhibitors of human PLK1 polo-box domain binding; AID 720504; hit rate 2.8% among 360,000; Potency, µM, inactives show max response, negative = inhibition, hits mostly inhibitors; Plk1 PBD binding of FITC phosphopeptide, fluorescence polarization; further: series mostly up to about 57 µM; on the % scale 0 is the no-effect control and ±100 the full control effect; nearly all actives have a fitted effect of over 65% in size
HP1b binding inh – inhibitors of HP1-beta chromodomain binding to methylated histone tails. P83916. AlphaScreen HP1-beta / biotin-H3K9me3 peptide binding. Potency, µM (titrated, usually from 114 µM), without a hit: at the top dose activity change, negative = inhibition, usual class: inhibitors. hit rate 0.56% among 390,000; further: nearly all actives have a fitted effect of over 70% in size
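Compound inhibition of the preformed complex between 50 nM HP1-beta and 50 nM biotinylated H3K9me3 peptide was read by AlphaScreen. Buffer was PBS pH 7.4 with 0.01% Tween-20. Incubations ran 30 min at room temperature, with 10 ug/mL donor/acceptor beads.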
ALOX12 inh – blocks human arachidonate 12S-lipoxygenase; P18054; purified 12hLO, xylenol orange hydroperoxide absorbance; Potency, µM (top dose mostly 108 µM), without a hit: top-dose activity change, negative = inhibition, most hits filed as inhibitors; hit rate 1.1% among 580,000; further: on the % scale 0 is the no-effect control and ±100 the full control effect
Target sequence (P18054 whole entry, looked up): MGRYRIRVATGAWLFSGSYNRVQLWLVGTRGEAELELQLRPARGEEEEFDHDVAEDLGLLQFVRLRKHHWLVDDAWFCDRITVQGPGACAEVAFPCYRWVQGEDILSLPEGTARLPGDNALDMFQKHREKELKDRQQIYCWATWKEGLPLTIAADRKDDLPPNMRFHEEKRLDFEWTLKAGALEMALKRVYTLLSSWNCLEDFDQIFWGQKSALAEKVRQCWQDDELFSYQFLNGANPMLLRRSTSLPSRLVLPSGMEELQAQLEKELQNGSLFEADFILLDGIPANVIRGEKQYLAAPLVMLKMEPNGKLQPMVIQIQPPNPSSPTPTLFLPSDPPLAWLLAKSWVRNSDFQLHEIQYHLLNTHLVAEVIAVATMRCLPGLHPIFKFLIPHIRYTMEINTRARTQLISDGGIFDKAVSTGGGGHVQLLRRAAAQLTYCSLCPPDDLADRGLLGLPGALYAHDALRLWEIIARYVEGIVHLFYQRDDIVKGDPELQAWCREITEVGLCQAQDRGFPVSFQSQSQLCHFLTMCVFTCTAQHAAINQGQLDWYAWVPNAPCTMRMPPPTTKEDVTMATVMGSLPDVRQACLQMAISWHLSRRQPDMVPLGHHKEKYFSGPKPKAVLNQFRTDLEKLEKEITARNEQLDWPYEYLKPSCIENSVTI
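Purified human 12hLO at 150 nM in 25 mM Hepes, 0.01% Triton X-100, pH 7.0, preincubated 15 min at room temperature with compound. Reaction started with 40 uM arachidonic acid, 30 min at room temperature. Hydroperoxide measured by Fe-xylenol orange, 573/405 nm absorbance ratio.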
JMJD2A Tudor inh – JMJD2A Tudor domain (human) inhibition. Potency, µM (titrated, usually from 114 µM), inactives show at the highest dose activity change, negative = inhibition, most hits filed as inhibitors. AlphaScreen JMJD2A-Tudor / H3K4me3 peptide binding. AID 504339. hit rate 4.4% among 390,000. O75164; further: on the % scale 0 is the no-effect control and ±100 the full control effect; nearly all actives have a fitted effect of over 50% in size
The depositor's hits bear a star; i = inactive; ? = inconclusive; . = no result given; [ ] = another dose, or the depositor's remark. The call rests on the fitted dose curve; in most records, active means well fitted curve in the direction sought with a large enough effect; inconclusive means small, poorly fitted or top-dose-only effect, or another doubt; inactive means no such curve, though single readings can be large; an effect the other way counts as inactive or inconclusive. Potency means the concentration at half of the fitted maximal effect.

SMILES	BAZ2B inh	G9a inh	PLK1 PBD block	HP1b binding inh	ALOX12 inh	JMJD2A Tudor inh
COc1ccc(NC(=O)c2cccc(N3C(=O)C4C5CCC(C5)C4C3=O)c2)cc1 (configuration not stated)	-3%	19%	3%	11%	6.3µM*	-14%
O=C(c1ccccc1)[C@@H]1[C@@H]2C(=O)N(c3ccc(F)cc3)C(=O)[C@@H]2C2CCCN21 (some centres not stated)	-1%	.	-12%	-10%	?	?
O=C(NC1CCCCC1)O[C@@H]1CO[C@H]2[C@@H]1OC[C@@H]2n1nnnc1SCc1ccco1	.	.	.	.	3.5µM*	.
Cc1nn(CC(=O)OC(C)C(=O)Nc2ccccc2[N+](=O)[O-])c(C)c1[N+](=O)[O-] (configuration not stated)	5%	79µM*	-6%	-7%	4%	-15%
Cc1cccc(-n2c(C)c(-c3ccccc3)[nH]c2=S)c1	?	.	-26%	?	?	35µM*
CCOc1ccc(Nc2nc3ccccc3n2C)cc1	.	.	-18%	27%	485%	-16%
O=C(Nc1ccc(Br)cn1)c1coc(=O)c(Br)c1	?	50µM*	-8%	13%	-29%	-7%
CCc1cc[n+](/C(C(=S)Nc2cccc(C)c2)=C(/[O-])c2ccc(C)c([N+](=O)[O-])c2)cc1	?	40µM*	-15%	?	?	-31%
CC(C)C(=O)NC(=S)Nc1ccccn1	6%	56µM*	0%	24%	?	?
O=C(Cc1cccc(F)c1)N1CCC2(CC1)NC(=O)N(Cc1ccccc1Cl)C2=O	.	.	.	.	-5%	.
CC(C)OC(=O)CC1C(=O)NCCN1C(=S)NC(=O)CCc1ccccc1 (configuration not stated)	-1%	?	-5%	48%	-12%	-7%
O=C(CSc1nc2ccccc2c(=O)n1-c1ccccc1)NC(=O)CN1CCCC1=O	79µM*	50µM*	-5%	-20%	-1%	-17%
CN(C)c1ccc(/C=C2/C(=O)N(c3ccc([N+](=O)[O-])cc3)N=C2N2CCOCC2)cc1	7.1µM*	-6%[0.501 µM]	.	.	.	.
COc1ccc(C(=S)N2CCOCC2)cc1OC(=O)c1cc(OC)c(OC)c(OC)c1	?	7.9µM*	27µM*	?	?	?
CCc1c(C)sc(NC(=O)C2CCCO2)c1C#N (configuration not stated)	-2%	8.9µM*	24µM*	?	?	-25%[57.1 µM]
COc1cc(-c2nn3c(-c4ccccc4)nnc3s2)cc(OC)c1OC	1%	45µM*	-7%	23%	-25%	-21%
CCOC(=O)C1=NN(c2ccc(OC)cc2)C(c2ccccc2)CC1=O (configuration not stated)	-27%	?	-3%	8%	-15%	-34%
O=[N+]([O-])c1ccc(-n2cccc2/C=N/Nc2nc(N3CCCCC3)nc(N3CCCCC3)n2)cc1	-24%	25%	.	.	.	.
CCN(CC)c1ccc(C(=O)NNC(=O)CCNC(=O)c2ccccc2)cc1	11%	-6%[12.7 µM]	-4%	32%	2%	-8%
CN1C(=O)N(C)c2ccc(C=O)c3cccc1c23	-2%	-19%	-16%	87%	-22%	-16%
O=c1cc(-c2ccncc2)oc2c(-c3ccccc3Oc3ccccc3)nccc12	.	.	.	.	32µM*	.
CC(=O)Nc1ccc(NC(=O)C2CC(=O)N(Cc3ccco3)C2)cc1 (configuration not stated)	1%	16µM*	-5%	44%	?	-9%
O=C(COc1ccccc1F)Nc1ccc(Cl)c(-c2nc3ccccc3[nH]2)c1	-19%	3%[59 µM]	.	52%	-7%	-6%
O=C(O)CCc1ccc(-c2ccc(F)cc2)n1CCC(=O)O	-21%	11µM*	-2%	30%	-11%	-20%
CCn1c(=O)c2c(cc(C)n2C)n(CC(=O)Nc2cc(Cl)ccc2C)c1=O	.	.	.	.	65%	.
SMILES	BAZ2B inh	G9a inh	PLK1 PBD block	HP1b binding inh	ALOX12 inh	JMJD2A Tudor inh
O=[N+]([O-])c1ccc2c(c1)nc1n2CCN(c2ccccc2)C1	?	13µM*	-14%	52%	-23%	-26%
Cc1cc(NC(=O)CSc2nc3c([nH]c4ccccc43)c(=O)n2-c2ccc(Cl)cc2)no1	3%	10%[59 µM]	.	30%[57 µM]	0%	0%
O=C(/C=C/c1ccc(-c2ccccc2Cl)o1)c1ccccc1Br	.	.	.	.	4.5µM*	.
Cc1cc(N2CCN(CC(C)(C)O)C[C@H]2C)ccc1N1CCN(Cc2ccccc2)[C@H](C)C1	.	.	.	.	-3%	.
CCC(=O)Nc1nnc(Cc2c[nH]c3ccccc23)s1	.	.	.	.	-1%	.
Cc1ccccc1N=Nc1ccc(O)c2ncccc12	7.9µM*	?	-7%	?	-37%	?
Cc1nc2ccccc2c2nc(N)nn12	1%	4%[59 µM]	0%	24%	-3%	1%
CC(=O)N1c2ccc(S(=O)(=O)N3CCCCCC3)cc2CC1C(=O)NCc1cccc(F)c1 (configuration not stated)	-4%	7%[59 µM]	.	-6%	-35%	-13%
COc1ccc(OC)c(NC(=O)c2cnn(-c3ccc(C)cc3)c2C2CCNCC2)c1	?	?	.	-3%	-15%	79µM*
CCC(=O)N1CCc2cc(OC)c(OC)cc2C1COc1ccccc1OC (configuration not stated)	-18%	-27%	-5%	30%	?	-13%
CC(C)(C)c1ccc(CS(=O)(=O)CC(O)CN2CCCC2=O)cc1 (configuration not stated)	-13%	15%	34µM*	10%	65%	-31%
CC1=NC(C(F)(F)F)(C(F)(F)F)C(C#N)=C(C)N1	-5%	-29%	-9%	12%	6%	-3%
O=C(Nc1ccc2oc(-c3ccncc3)nc2c1)c1cccs1	56µM*	-26%[12.7 µM]	-4%	49%	-29%	-33%
CCOCCCNC(=O)/C(C#N)=C/c1cc(Br)c(O)c(Br)c1	-12%	-10%	21µM*	2%	.	-12%[11.4 µM]
O=C(COc1ccc(-c2ccccc2)cc1)c1ccc(F)cc1	.	.	.	.	3%	.
CCOc1ccc(-c2nc(C#N)c(NCC3CCCO3)o2)cc1 (configuration not stated)	-38%	-3%[59 µM]	-2%	13%	-8%	-32%
COc1ccc(C)c2sc(NC(=O)c3ccc(S(=O)(=O)N4CCCC4)cc3)nc12	3%	5%[59 µM]	.	20%[57 µM]	?	-6%
O=C(CN1C(=O)NC(c2ccc(Cl)cc2)C2=C1COC2=O)Nc1ccc(F)c(Cl)c1 (configuration not stated)	.	.	.	.	7.9µM*	.
Cc1noc(C)c1S(=O)(=O)NCCN1CCN(c2ccccc2)CC1	-34%	-2%[59 µM]	-15%	33%	0%	-16%
Cc1nnc(SCC(=O)NCc2ccc(F)cc2)[nH]c1=O	-23%	?	16%	43%	-13%	5%
CS(=O)(=O)Nc1cccc(-c2nc(Nc3ccccc3)c3ccccc3n2)c1	.	.	.	.	-30%	.
CNC(=S)NNC(=O)c1sccc1OCc1ccc(Cl)cc1Cl	1%	22%	-9%	38%	10%	1%
Cc1ccc(C2NC(=O)N(CC(=O)Nc3ccc(C(F)(F)F)cc3)C3=C2C(=O)OC3)cc1 (configuration not stated)	.	.	.	.	10µM*	.
